Measured values: PubChem BioAssay (NCATS)
Several values for one entry are separate records, joined by “and”; a condition that tells them apart may be missing. Equal values may be shown once. Results filed as inconclusive are left out. A number with no mark means an inactive call. Activity calls are given as the source filed them. Calls follow the shape of the dose curve; as a rule, active = well fitted inhibition curve with a large enough effect; inconclusive = small, poorly fitted or top-dose-only effect; inactive = flat fitted curve, though single readings scatter.

biological target: Calcium and integrin-binding protein 1 (Homo sapiens) (UniProt Q99828); test: Primary qHTS for Identification of Calcium Integrin Binding Protein 1 (CIB1) Competitor (AID 1508620); settings: CIB1-GST / FITC-alphaIIb peptide fluorescence polarization; series mostly up to 114 µM; activity change, negative = inhibition: at the top concentration;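 also: GST tagged CIB1 binding a fluorescein labelled alphaIIb integrin peptide tracer; top concentration of the series differs between compounds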
In short: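 Fluorescence polarization competition: CIB1-GST (1 uM final) preincubated with compound 15 min at room temperature, then FITC-labeled alphaIIb peptide (100 nM final) added for another 15 min. Polarization read at Ex 480/Em 540.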
% is scaled to controls: 0 for no effect and ±100 for the full control effect.

Sequence of Calcium and integrin-binding protein 1 (Homo sapiens) (Q99828 whole entry, looked up): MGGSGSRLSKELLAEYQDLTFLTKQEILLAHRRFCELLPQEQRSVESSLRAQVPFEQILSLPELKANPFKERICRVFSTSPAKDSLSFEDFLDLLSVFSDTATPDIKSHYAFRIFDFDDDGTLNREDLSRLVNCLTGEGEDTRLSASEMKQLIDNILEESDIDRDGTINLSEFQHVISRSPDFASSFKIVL

SMILES	activity change, negative = inhibition
CC1OC(OCC2OC(OC3CCC4(C)C(CCC5(C)C4CC=C4C6CC(C)(C)CCC6(C(=O)OC6OC(CO)C(O)C(O)C6O)CCC45C)C3(C)CO)C(O)C(O)C2O)C(O)C(O)C1O (configuration not stated)	-6.51% [at 30.2 µM]
C=CC(=O)N1CCN(C(=O)CNc2cc(I)c(Cl)cc2O)CC1	-12.1%
CC(=O)O[C@@H]1[C@@H](O)[C@H](C)O[C@@H](O[C@H]2[C@@H]3C=CO[C@@H](O[C@@H]4O[C@H](CO)[C@@H](O)[C@H](O)[C@H]4O)[C@@H]3[C@@]3(CO)O[C@@H]23)[C@@H]1OC(=O)/C=C/c1ccccc1	3.47% [at 30.2 µM]
COc1c2c(c(C)c3c1C(=O)OC3)O[C@@]1(C)CCC3(C(C)(C)O)OC(=O)CC[C@]3(C)[C@H]1C2 (some centres not stated)	4.44% [at 57.7 µM]
COC(=O)c1cc(OC)cc(OC)c1C(=O)c1c(OC)cc2c(c1O)C1CCCC(C)(O2)O1 (configuration not stated)	1.41% [at 57.7 µM]
CO[C@H]1/C=C/C=C/C=C/C[C@H](OC(=O)[C@@H](C)NC(=O)C2CCCCC2)[C@H](C)[C@@H](O)/C(C)=C/CCc2cc(O)cc(c2)NC(=O)C1	-10% [at 30.2 µM]
CC(C)[C@H]1CC[C@@]2(O)COC(=O)[C@H]2[C@@H]1/C=C(\CO)C(=O)O	4.09%
Nc1ncnc2c1ncn2CCNCCCCCO	-3.92%
CC1(C)CCCC2(C)C=C(C(=O)O)C(O)CC12 (configuration not stated)	5.28%
O=C(c1ccc(/C=C/c2n[nH]c3ccccc23)cc1)N1CCNCC1	5.11%
CC(=O)C12OC(C)(C)OC1CC1C3CCC4=CC(=O)C=CC4(C)C3(F)C(O)CC12C (configuration not stated)	1.61%
CC(=O)OC1C(O)C2C(C)C3=CC(=O)OC3(O)CC2C2(C)CCCC(C)(CO)C12 (configuration not stated)	1.42% [at 57.7 µM]
C[C@@H]1O[C@@H](O[C@H]2[C@H](O[C@H]3[C@H](O[C@H]4CC[C@@]5(C)C(CC[C@]6(C)C5CC=C5[C@@H]7CC(C)(C)C[C@@H](O)[C@]7(C)CC[C@]56C)[C@@]4(C)CO)O[C@H](C(=O)O)[C@@H](O)[C@@H]3O)OC[C@H](O)[C@@H]2O)[C@H](O)[C@H](O)[C@H]1O (some centres not stated)	2.13% [at 30.2 µM]

test system: not listed separately; test: Primary qHTS for inhibitors of nuclear receptor binding SET domain protein 2 (NSD2) in an isogenic RCH-ACV NSD2 p.E1099K mutant (9B) (AID 1645876); settings: RCH-ACV (leukaemia line) NSD2 E1099K (9B) viability, CellTiter-Glo, 72 h; series mostly up to 44.9 µM; activity change, negative = viability loss: at the top concentration; also: nearly all actives have a fitted effect of over 70% in size; also: potency is read from the fitted curve at half-maximal effect

SMILES	activity change, negative = viability loss	Potency	outcome
C=C1OC2CC(C(=O)O)C=CC2NC1=O (configuration not stated)	0.448%	–	–
CC1(C)CCCC2(C)C(C(=O)O)=CCC12 (configuration not stated)	-14.1%	–	–
COc1cc(/C=C/C=O)cc(OC)c1O[C@@H]1O[C@H](CO)[C@@H](O)[C@H](O)[C@H]1O	-2.34%	–	–
COC(=O)C[C@H]1C(C)(C)[C@H](OC(=O)C(C)C)[C@@]2(O)C(=O)[C@]1(C)C1CC[C@]3(C)C(CC(=O)O[C@H]3c3ccoc3)[C@]13O[C@@H]32 (some centres not stated)	-3.66% [at 17.3 µM]	–	–
CC1(C)CC[C@]2(C(=O)O)CC[C@]3(C)C(=CCC4[C@@]5(C)C[C@@H](O)[C@H](O)C(C)(C)C5CC[C@]43C)C2C1 (some centres not stated)	-14.9% [at 17.3 µM]	–	–
CC1=CC(=O)CC(C)(C)[C@H]1/C=C/C(CO)O[C@@H]1O[C@H](CO)[C@@H](O)[C@H](O)[C@H]1O (some centres not stated)	-6.23%	–	–
Cc1c(NC(=O)c2cc(C(N)=O)nc3cc(F)ccc23)c(C(F)(F)F)nn1Cc1ccc(C#N)cc1	-24.8% [at 17.3 µM]	–	–
CN(C)c1ccc2c(c1)OC(N)=C(C#N)C2c1cccc(C(F)(F)F)c1 (configuration not stated)	–	817 nM (active)	–
C[C@@H]1O[C@@H](O[C@H]2[C@H](O[C@H]3[C@H](O)[C@@H](C(=O)O)O[C@@H](O[C@H]4CC[C@@]5(C)C(CC[C@]6(C)C5CC[C@]57OC[C@@]8(CCC(C)(C)CC85)[C@H](O)C[C@]76C)C4(C)C)[C@@H]3O[C@@H]3O[C@H](CO)[C@@H](O[C@@H]4OC[C@@H](O)[C@H](O)[C@H]4O)[C@H](O)[C@H]3O)O[C@H](CO)[C@H](O)[C@@H]2O)[C@H](O)[C@H](O)[C@H]1O (some centres not stated)	0.445% [at 9.23 µM]	–	–
C=C(C)C(=O)O[C@H]1CC2=CC(C/C(C)=C\[C@H]3OC(=O)C(=C)[C@H]13)OC2=O (some centres not stated)	–	5050 nM (active)	–
CC(=O)c1c(O)cc(O[C@@H]2O[C@H](CO)[C@@H](O)[C@H](O)[C@H]2O)cc1O	-7.43%	–	–
CC(C)(C)c1ccc(S(=O)(=O)Nc2ccc(Cl)cc2C(=O)c2cc[n+]([O-])cc2)cc1	-7.56%	–	–
O=C1C=CC2OC(c3ccccc3)C(O)C2O1 (configuration not stated)	–	5780 nM (active)	–
CC1CC2OC3(OC2C(C)(C)O)C1C1(C)CCC24CC25CCC(O[C@@H]2OC[C@@H](O)[C@H](O)[C@H]2O)C(C)(C)C5CC=C4C1(C)C3O (some centres not stated)	-1.92% [at 17.3 µM]	–	–
CC1OC(OC2CCC3(C)C(CCC4(C)C3CC=C3C5CC(C)(C)CCC5(C(=O)OC5OC(CO)C(O)C(O)C5O)CCC34C(=O)O)C2(C)C)C(O)C(O)C1O (configuration not stated)	4.99% [at 17.3 µM]	–	–
C[C@@]12C[C@]3(O)O[C@H](O1)[C@]1(COC(=O)c4ccccc4)[C@H]3C[C@@]12O[C@@H]1O[C@H](CO)[C@@H](O)[C@H](O)[C@H]1O	–	–	inactive [at 17.3 µM]
C=C(C(=O)OC)C1C(O)CC2(C)C(=O)CCC(O)(CO)C2C1O (configuration not stated)	4.78%	–	–
Cc1ccc(C(=O)N(CCCN)C(c2nc3cc(Cl)ccc3c(=O)n2Cc2ccccc2)C(C)C)cc1 (configuration not stated)	–	5.8 nM (active)	–
CC(=O)OC1C(c2ccccc2)CCC(c2ccccc2)C1OC(C)=O (configuration not stated)	4.85%	–	–
COC(=O)C[C@H]1C(C)(C)[C@H](OC(C)=O)C2CC3=C4CC(=O)O[C@@H](c5ccoc5)[C@]4(C)CCC3[C@@]1(C)C2=O (some centres not stated)	-19.2% [at 17.3 µM]	–	–

SMILES	activity change, negative = viability loss	Potency	outcome
C/C=C(\C)C(=O)O[C@@H]1CC2[C@@H](CC=C3C[C@@H](O[C@H]4C[C@H](OC)[C@H](O[C@H]5C[C@H](OC)[C@H](O[C@@H]6O[C@H](C)[C@@H](O[C@H]7C[C@H](OC)[C@H](O[C@@H]8O[C@H](CO)[C@@H](O)[C@H](O)[C@H]8O)[C@@H](C)O7)[C@H](OC)[C@H]6O)[C@@H](C)O5)[C@@H](C)O4)CC[C@@]32C)[C@@]2(O)CC[C@H](C(C)=O)[C@@]12C (some centres not stated)	-8.77% [at 9.23 µM]	–	–
C=C(C)C1CCC2(C(=O)O[C@@H]3O[C@H](CO[C@@H]4O[C@H](CO)[C@@H](O)[C@H](O)[C@H]4O)[C@@H](O)[C@H](O[C@@H]4O[C@@H](C)[C@H](O)[C@@H](O)[C@H]4O)[C@H]3O)CCC3(C(=O)O)C(CCC4C5(C)CCC(O)C(C)(C)C5CCC43C)C12 (some centres not stated)	–	–	inactive [at 9.23 µM]
CC(=O)N[C@H]1[C@H](O[C@H]2CC[C@@]3(C)C(CC[C@]4(C)C3CC=C3[C@@H]5CC(C)(C)CC[C@]5(C(=O)OC5OCC(O)C(O)C5O)CC[C@]34C)C2(C)C)O[C@H](COC2OC(C)C(O)C(OC3OC(C)C(O)C(O)C3O)C2O)[C@@H](O)[C@@H]1O (some centres not stated)	–	–	inactive [at 9.23 µM]
CC(C)CCC[C@@H](C)[C@H]1CC[C@H]2[C@@H]3CC(=O)[C@H]4C[C@@H](O)CC[C@]4(C)[C@H]3CC[C@]12C	-2.49%	–	–
CC1(C)CC[C@]23CO[C@@]4(CCC5[C@@]6(C)CC[C@H](O[C@@H]7OC[C@H](O[C@@H]8O[C@H](CO)[C@@H](O)[C@H](O)[C@H]8O)[C@H](O)[C@H]7O[C@@H]7O[C@H](CO)[C@@H](O[C@@H]8O[C@H](CO)[C@@H](O)[C@H](O)[C@H]8O)[C@H](O)[C@H]7O)[C@@](C)(CO)C6CC[C@@]5(C)[C@]4(C)C[C@H]2OC2OCC(O)C(O)C2O)C3C1 (some centres not stated)	–	688 nM (active)	–
CN[C@H](CC(C)C)C(=O)N[C@H]1C(=O)N[C@@H](CC(N)=O)C(=O)N[C@H]2C(=O)N[C@H]3C(=O)N[C@H](C(=O)N[C@H](C(=O)O)c4cc(O)cc(O)c4-c4cc3ccc4O)[C@H](O[C@H]3C[C@](C)(N)[C@@H](O)[C@H](C)O3)c3ccc(c(Cl)c3)Oc3cc2cc(c3O[C@@H]2O[C@H](CO)[C@@H](O)[C@H](O)[C@H]2O[C@H]2C[C@](C)(NCc3ccc(-c4ccc(Cl)cc4)cc3)[C@@H](O)[C@H](C)O2)Oc2ccc(cc2Cl)[C@H]1O	–	–	inactive [at 17.3 µM]
CC1OC(OCC2OC(OC3CCC4(C)C(CCC5(C)C4CC=C4C6CC(C)(C)CCC6(C(=O)OC6OC(CO)C(O)C(O)C6O)CCC45C)C3(C)CO)C(O)C(O)C2O)C(O)C(O)C1O (configuration not stated)	3.81% [at 9.23 µM]	–	–
C=CC(=O)N1CCN(C(=O)CNc2cc(I)c(Cl)cc2O)CC1	–	5150 nM (active)	–
CC(=O)O[C@@H]1[C@@H](O)[C@H](C)O[C@@H](O[C@H]2[C@@H]3C=CO[C@@H](O[C@@H]4O[C@H](CO)[C@@H](O)[C@H](O)[C@H]4O)[C@@H]3[C@@]3(CO)O[C@@H]23)[C@@H]1OC(=O)/C=C/c1ccccc1	3.31% [at 17.3 µM]	–	–
COc1c2c(c(C)c3c1C(=O)OC3)O[C@@]1(C)CCC3(C(C)(C)O)OC(=O)CC[C@]3(C)[C@H]1C2 (some centres not stated)	-23.3% [at 17.3 µM]	–	–
COC(=O)c1cc(OC)cc(OC)c1C(=O)c1c(OC)cc2c(c1O)C1CCCC(C)(O2)O1 (configuration not stated)	–	–	inactive [at 17.3 µM]
CO[C@H]1/C=C/C=C/C=C/C[C@H](OC(=O)[C@@H](C)NC(=O)C2CCCCC2)[C@H](C)[C@@H](O)/C(C)=C/CCc2cc(O)cc(c2)NC(=O)C1	–	342 nM (active)	–
CC(C)[C@H]1CC[C@@]2(O)COC(=O)[C@H]2[C@@H]1/C=C(\CO)C(=O)O	-1.08%	–	–
Nc1ncnc2c1ncn2CCNCCCCCO	3.43%	–	–
CC1(C)CCCC2(C)C=C(C(=O)O)C(O)CC12 (configuration not stated)	-2.6%	–	–
O=C(c1ccc(/C=C/c2n[nH]c3ccccc23)cc1)N1CCNCC1	–	649 nM (active) and 2.63 µM (active)	–
CC(=O)C12OC(C)(C)OC1CC1C3CCC4=CC(=O)C=CC4(C)C3(F)C(O)CC12C (configuration not stated)	-33.8%	–	–
CC(=O)OC1C(O)C2C(C)C3=CC(=O)OC3(O)CC2C2(C)CCCC(C)(CO)C12 (configuration not stated)	1.38% [at 17.3 µM]	–	–
C[C@@H]1O[C@@H](O[C@H]2[C@H](O[C@H]3[C@H](O[C@H]4CC[C@@]5(C)C(CC[C@]6(C)C5CC=C5[C@@H]7CC(C)(C)C[C@@H](O)[C@]7(C)CC[C@]56C)[C@@]4(C)CO)O[C@H](C(=O)O)[C@@H](O)[C@@H]3O)OC[C@H](O)[C@@H]2O)[C@H](O)[C@H](O)[C@H]1O (some centres not stated)	2.23% [at 9.23 µM]	–	–
